Sampled rows, rich in hits. Any-hit rate of the full collection: about 19%.
TDP1 cell CPT – qHTS for Inhibitors of human tyrosyl-DNA phosphodiesterase 1 (TDP1): qHTS in cells in presence of CPT; chicken DT40 Tdp1-/-;hTDP1 cells + 20 nM CPT, ATP luminescence, 48 h; hit rate 12% among 420,000; AID 686979, 2013; Potency, µM (highest dose often 46.2 µM), most hits filed as inhibitors; note: nearly all actives have a fitted effect of over 55% in size
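Chicken DT40 Tdp1-/- cells stably complemented with human TDP1 were seeded at 400 cells/well in medium containing 20 nM camptothecin, exposed to pin-transferred compounds, and grown at 37 °C for at least 48 hr. Viability was read as ATP luminescence.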
HT1080 IDH1KD tx – qHTS for induction of synthetic lethality in tumor cells producing 2HG: qHTS for the HT-1080-IDH1KD cell line; HT-1080 IDH1 knockdown viability, ATP luminescence, 48 h; Potency, µM (top dose mostly 46.1 µM), hits mostly cytotoxic; hit rate 2% among 360,000; AID 686971, 2013
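Knockdown cells (IDH1KD HT-1080) received compounds 2 h after plating at 750 cells/well and were kept 48 h at 37 °C in 5% FBS RPMI. A CellTiter-Glo luminescence read gave % activity for curve fitting.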
HT1080NT lethal – qHTS for induction of synthetic lethality in tumor cells producing 2HG: qHTS for the HT-1080-NT fibrosarcoma cell line; HT-1080-NT fibrosarcoma viability, CellTiter-Glo ATP luminescence, 48 h; Potency, µM (highest dose often 46.1 µM), most hits filed as cytotoxic; hit rate 1.6% among 360,000; AID 686970, 2013;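 note: NT is the 2HG producing partner of a matched IDH1 knockdown line; nearly all actives have a fitted effect of over 55% in size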
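Toxicity toward the 2HG-producing NT line was scored as %Activity, normalised to DMSO and no-cell wells, from CellTiter-Glo luminescence after 48 hours' treatment.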
TDP1 cell noCPT – qHTS for Inhibitors of human tyrosyl-DNA phosphodiesterase 1 (TDP1): qHTS in cells in absence of CPT; DT40 Tdp1-/- hTDP1 cells, no CPT, ATP luminescence, 48 h; Potency, µM (highest dose often 46.2 µM), actives largely listed as inhibitors; hit rate 15% among 420,000; AID 686978, 2013; note: nearly all actives have a fitted effect of over 55% in size
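A cellular qHTS used chicken DT40 cells lacking endogenous Tdp1 but carrying stably transfected human TDP1. Compounds were applied without camptothecin, and cell growth kinetics were judged by ATP-dependent luminescence after ≥48 hr.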
IL-1B inflam inh – qHTS for Inhibitors of Inflammasome Signaling: IL-1-beta AlphaLISA Primary Screen; THP-1 LPS/ATP IL-1B secretion, AlphaLISA, 16 h; stronger effect = lower value; activity change, % at 57.5 µM; hit rate 4.7% among 360,000; AID 743279, 2014; in the data active = activity change below about -50%; inconclusive = mostly about -30% to -49%
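Secreted IL-1B measured by AlphaLISA bead assay after 16 h compound exposure of THP-1 cells; compounds (final up to 57.5 uM) added 1 h before LPS (250 ng/mL) and ATP (1.25 mM) stimulation; lower signal means less secretion.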
Large screens that a line does not name were inactive. Unless noted, calls come from the whole dose curve; as a rule, active = well fitted curve in the direction sought with a large enough effect; inconclusive = small, poorly fitted or top-dose-only effect, or another doubt; inactive = no such curve, though single readings can be large; an effect the other way counts as inactive or inconclusive.

C[C@@H]1CN([C@H](C)CO)C(=O)c2cc(NS(=O)(=O)c3ccc(F)cc3)ccc2O[C@@H]1CN(C)Cc1ccc(Cl)c(Cl)c1	TDP1 cell CPT inconclusive, HT1080 IDH1KD tx inconclusive, HT1080NT lethal 23µM, TDP1 cell noCPT inconclusive, IL-1B inflam inh -72
CCC(C(=O)NC1CCCC1)n1c(-c2cc3ccccc3[nH]2)nc2ccccc21 (stereo unspecified)	TDP1 cell CPT inconclusive, TDP1 cell noCPT inconclusive
COc1ccc(-c2nnn3c2nc(N2CCCC(C)C2)c2ccccc23)cc1 (stereo unspecified)	TDP1 cell CPT inconclusive, TDP1 cell noCPT 29µM (no result: HT1080 IDH1KD tx, HT1080NT lethal, IL-1B inflam inh)
CC(C)(C)N1CC(C(=O)Nc2ccc(S(N)(=O)=O)cc2)CC1=O (stereo unspecified)	none
Cc1ccccc1-c1cccc(CN2CCc3nnc(C(C)NC(=O)c4cccnc4)n3CC2)c1 (stereo unspecified)	none (no result: HT1080 IDH1KD tx, HT1080NT lethal, IL-1B inflam inh)
Brc1ccc(-c2nc3c4ccccc4ccn3c2Cc2ccccc2)cc1	TDP1 cell CPT 16.4µM, TDP1 cell noCPT 8.2µM
O=C(CSc1nnc(C2CC2)n1Cc1ccccc1)N1CCNC1=O	none
Clc1ccc(C2Nc3cccc4cccc(c34)N2)cc1	TDP1 cell CPT inconclusive, TDP1 cell noCPT inconclusive
COc1cc(/C=c2\sc3n(c2=O)CCCN=3)ccc1O	none
CCn1c(SCC(=O)c2c[nH]c3ccccc23)nnc1-c1cccs1	TDP1 cell CPT inconclusive, HT1080 IDH1KD tx inconclusive, HT1080NT lethal inconclusive, TDP1 cell noCPT 5.8µM
COC(=O)N/N=C/c1ccccc1OCCOc1ccc(OC)cc1	HT1080NT lethal inconclusive, TDP1 cell noCPT 16µM
C=CCN1C(=O)/C(=C2/Sc3ccccc3N2C)SC1=Nc1ccccc1C	TDP1 cell CPT inconclusive, TDP1 cell noCPT inconclusive
CSc1ccccc1OCc1cc(C(=O)N2CCN3CCCC3C2)no1 (stereo unspecified)	none
Cc1ccc(-c2nnc(N3CCCCC3)c3ccccc23)cc1S(=O)(=O)NCC1CCCO1 (stereo unspecified)	TDP1 cell CPT 18µM, HT1080 IDH1KD tx inconclusive, HT1080NT lethal inconclusive, TDP1 cell noCPT 21µM
COc1cc(NC(=O)CSc2nnc(-c3ccncc3)o2)cc(OC)c1OC	none
c1ccc2c(c1)Nc1ccncc1S2	TDP1 cell noCPT inconclusive, IL-1B inflam inh -94.1
NC(=O)C1CC(=O)N(c2ccc(OCc3ccc(Cl)c(Cl)c3)cc2)C1 (stereo unspecified)	TDP1 cell CPT 23.1µM, TDP1 cell noCPT inconclusive
C=CCOc1cccc(C(=O)/C=C2/C(=O)Nc3ccccc32)c1	TDP1 cell CPT 7.3µM, HT1080 IDH1KD tx inconclusive, HT1080NT lethal 18µM, TDP1 cell noCPT 6.5µM, IL-1B inflam inh inconclusive
Cn1c(=O)c2c(-c3ccccc3)n(CCCN3CCOCC3)cc2n(C)c1=O	TDP1 cell noCPT inconclusive
CCc1ccc(OCCOCC(O)CN2CCN(Cc3ccc(Cl)cc3)CC2)cc1 (stereo unspecified)	TDP1 cell CPT 18µM, HT1080 IDH1KD tx inconclusive, HT1080NT lethal inconclusive, TDP1 cell noCPT inconclusive, IL-1B inflam inh -53
COc1ccccc1N1CCN(Cc2cc(COC(C)C)c3cccnc3c2O)CC1	TDP1 cell CPT 4.6µM, TDP1 cell noCPT 4.6µM (no result: HT1080 IDH1KD tx, HT1080NT lethal, IL-1B inflam inh)
O=C(CC1(O)C(=O)N(Cc2ccccc2)c2ccccc21)c1ccncc1 (stereo unspecified)	TDP1 cell CPT 3.7µM, TDP1 cell noCPT 3.7µM
O=C(Nc1ccc2oc(-c3cccc4c(Br)cccc34)nc2c1)c1ccc(Br)cc1	none (no result: HT1080 IDH1KD tx, HT1080NT lethal, IL-1B inflam inh)
Cc1c(F)c(N2CCNC(C)C2)cc2c1c(=O)c(C(=O)O)cn2C1CC1 (stereo unspecified)	none (no result: HT1080 IDH1KD tx, HT1080NT lethal, IL-1B inflam inh)
COc1ccc(F)cc1C1=CC(=O)C[C@H](c2ccc3c(c2)OCO3)C1	TDP1 cell CPT 9.2µM, HT1080 IDH1KD tx inconclusive, HT1080NT lethal inconclusive, TDP1 cell noCPT 13µM
CCOc1ccc(C(=O)NCC(c2cccs2)N2CCOCC2)cc1 (stereo unspecified)	none
